# OTUD3 inh = blocks human OTUD3 ubiquitin-rhodamine cleavage; Q5T2D3; inhibition, % at 25 µM; purified OTUD3, Ub-rhodamine fluorescence, 2 h; hit rate 0.7% among 47,000
# USP30 inh = inhibitors of human USP30 deubiquitinase | Q70CQ3 | hit rate 5.3% among 47,000 | AID 1645860 | purified USP30, Ub-rhodamine cleavage fluorescence | inhibition, % at 25 µM
# Target sequence (Q70CQ3 whole entry, looked up): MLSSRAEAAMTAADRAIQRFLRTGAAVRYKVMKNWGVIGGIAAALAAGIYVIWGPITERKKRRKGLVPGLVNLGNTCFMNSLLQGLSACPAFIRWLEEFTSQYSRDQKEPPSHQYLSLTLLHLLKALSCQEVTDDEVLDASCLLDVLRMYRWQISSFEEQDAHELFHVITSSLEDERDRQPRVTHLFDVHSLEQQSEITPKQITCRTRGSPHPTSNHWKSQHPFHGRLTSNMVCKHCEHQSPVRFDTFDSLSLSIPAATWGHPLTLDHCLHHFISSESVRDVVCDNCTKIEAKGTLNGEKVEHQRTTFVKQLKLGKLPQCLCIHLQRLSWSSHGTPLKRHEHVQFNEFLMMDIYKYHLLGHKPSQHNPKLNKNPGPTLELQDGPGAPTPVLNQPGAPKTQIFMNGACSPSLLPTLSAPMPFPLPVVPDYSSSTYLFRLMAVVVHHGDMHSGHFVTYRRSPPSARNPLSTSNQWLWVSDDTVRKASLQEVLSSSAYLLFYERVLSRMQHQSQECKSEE
# USP17 block = inhibitors of human USP17 deubiquitinase; purified USP17, Ub-rhodamine cleavage fluorescence, 3 h; inhibition, % at 50 µM; hit rate 6.5% among 47,000; AID 1645855
# USP28 block = human USP28 deubiquitinase inhibition. Q96RU2. purified USP28, Ub-rhodamine cleavage fluorescence, 30 min. inhibition, % at 25 µM. hit rate 3% among 47,000. AID 1645857
# Starred values were filed as active, the others as inactive; i = inactive; / = no result shown. This is a sample that favours compounds with a hit; in the whole collection about 12% have one here. Rule as the data show it: active = inhibition above about 30%; inactive = the rest.
SMILES,OTUD3 inh,USP30 inh,USP17 block,USP28 block
Cc1cccc(C)c1NC(=O)Cn1c(=O)n(CCCCC(=O)NCc2ccc3c(c2)OCO3)c(=O)c2ccccc21,18,67*,33*,32*
COc1ccc2[nH]cc(C(C(=O)O)N3CCN(c4ccccn4)CC3)c2c1 (stereo not drawn),6,/,22,/
CC(=O)Nc1cc(-c2cnn(C)c2)cn2c(-c3cnn(C)c3)cnc12,-43,-184,-4,-37
COc1ccc(Nc2nc(N3CCN(CCO)CC3)nc3c2C(=O)CCC3)cc1,-9,-4,-16,-14
Cc1nc(-c2ccccc2F)sc1C(=O)Nc1cccnc1,-15,-102,54*,11
Cc1ccc(-n2cc(C(=O)NCc3cccnc3)nn2)cc1C,6,66*,/,19
O=C(Nc1nnc(-c2cccs2)o1)C(c1ccccc1)c1ccccc1,15,45*,19,14
COc1ccccc1/C=C(\C(=O)N1CCN(Cc2ccccc2)CC1)c1ccccc1,20,40*,17,19
CCC(=O)Nc1nc2ccc(NC(=O)Cc3ccc(OC)c(OC)c3)cc2s1,-3,4,36*,-4
CCC(C)N(CCNC(=O)CC1Oc2ccccc2NC1=O)C1CCCCC1 (stereo not drawn),-1,-10,-12,-8
O=C(Nc1ccc2c(c1)OCCO2)c1ccc(N2CCCCC2)nn1,5,2,18,59*
O=C(Nc1ccccc1C(=O)NC1CCSC1)c1ccc([N+](=O)[O-])cc1 (stereo not drawn),17,45*,46*,9
O=C(Nc1ccccc1-c1nc2ccccc2[nH]1)c1ccc(Br)cc1,-4,-7,-12,-10
Cc1ccc(NC(=O)c2ccc3c(=O)n4c(nc3c2)CCCCC4)cc1S(=O)(=O)N1CCOCC1,4,/,36*,/
Cc1sc(NC(=O)CN2CCCCC2)nc1-c1ccc2c(c1)CCN2C(=O)c1cccc(F)c1,0,0,36*,0
CCCCNc1nc2ccncc2n(Cc2ccccc2)c1=O,3,/,30,/
O[C@H]1[C@H](NCc2ccccc2)[C@@H](c2ccncc2)C[C@H]1O,-3,-37,-31,-6
COc1cccc(CNC(=O)CCc2c(C)c3c(C)nn(-c4cccc(F)c4)c3n(C)c2=O)c1,6,12,6,6
CC(=O)N1CCn2c(c(C(=O)NCc3nccs3)c3cccnc32)C1,-14,-41,-29,-19
COc1ccc(C(=O)Nc2cccc(-n3c(C)nc4ncccc4c3=O)c2)c(OC)c1,-8,-2,-6,-4
CCNC(=O)N1C[C@@H]2OCC(=O)N(Cc3ccccn3)[C@@H]2C1,17,8,14,6
O=C(Cc1cccnc1)Nc1ccc(N2CCN(C3CCCCC3)C2=O)nc1,-212,i,-162,-239
COc1ccccc1CNC(=O)c1ccccc1OCc1ccc(F)cc1,27,38*,27,29
Cc1nnc2cc(N3CCN(C(=O)c4ccc(Cl)cc4)CC3)cnn12,-5,-6,5,-2
CCCCCCCCCCCC1=C(O)C(=O)C=C(O)C1=O,94*,97*,100*,98*
SMILES,OTUD3 inh,USP30 inh,USP17 block,USP28 block
O=C(c1ccc2ncccc2c1)N1CCOC(c2cccc(Cc3cccc(Cl)c3)n2)C1 (stereo not drawn),1,-23,-4,15
CC1=C[C@H]2N(c3ccc(C)cc31)[C@H](C(=O)C(C)(C)C)[C@@H](C(=O)c1ccccc1)[C@]21C(=O)Nc2ccccc21,-16,-93,41*,-2
Cc1ncc(-c2cncc(CC3CCN(C(=O)c4cccnc4)CC3)n2)n1C,2,2,-7,-2
O=C(Cn1cnc(-c2ccccc2)cc1=O)Nc1ccc(Oc2ccccc2)cc1,14,22,15,7
COc1ccc(C)cc1NC(=O)CSc1nc(C)nc2c1oc1ccccc12,13,28,52*,9
CCOc1ccc(CC(=O)Nc2ccc(-c3cn4cccnc4n3)cc2)cc1,-6,-22,68*,44*
CCc1nnc2ccc(C(=O)N3CCN(Cc4ccccc4)CC3)cn12,-31,-113,-31,-41
O=C1c2oc3ccc(Cl)cc3c(=O)c2C(c2ccncc2)N1Cc1ccccc1 (stereo not drawn),0,3,-12,-5
Cc1cc(C)c(NC(=O)Cc2sc(Nc3ccc(C)c(C)c3)nc2O)c(C)c1,10,-3,3,9
O=C(O)c1c(CNCc2cccs2)c2ccccc2n1Cc1cccc(F)c1,0,-2,47*,-12
COc1ccc(-n2cc(C(=O)NCc3ccc4c(c3)OCO4)c3ccccc3c2=O)cc1,0,54*,0,26
Cc1ccc2[nH]cc(S(=O)(=O)c3ccc(C)c(F)c3)c(=O)c2c1,-3,-34,60*,-19
CC(C)[C@H](NC(=O)C1CCN(C(=O)[C@@H](NC(=O)OC(C)(C)C)C(C)C)CC1)C(=O)O,6,7,7,7
O=C(Nc1ccc2c(c1)OCO2)c1cc(-c2ccco2)on1,17,-18,44*,30*
COc1cc(-c2nc(C(N)=O)c3[nH]c(=O)n(-c4ccc(C)cc4)c3n2)cc(OC)c1OC,17,45*,75*,14
Cc1cc2nc(SCC(=O)c3ccc(O)cc3)[nH]c2cc1C,20,27,49*,10
c1ccc(COc2ncnc3scc(-c4ccccc4)c23)cc1,3,-19,14,34*
COc1cc(O)c2c(c1C)C(C)(C(C)=O)OC2=O (stereo not drawn),5,-17,-47,-3
O=C(Nc1sc2c(c1-c1nc3ccccc3[nH]1)CCCC2)C1CC(=O)N(Cc2ccccc2)C1 (stereo not drawn),-16,-73,38*,-14
Cc1ccc(/C=C/C(=O)Nc2ccc3c(c2)OCCO3)cc1,-8,-13,-8,80*
CCn1ccc2c(cc(C(=O)Nc3cccc(C)c3C)n2C)c1=O,-4,-6,-16,31*
O=C(Nc1cnn(-c2ncncc2N2CCCCC2)c1)C1CC1,13,24,-1,11
CCc1ccccc1N(CC)C(=O)c1cccc2c1SCCC2=O,16,33*,18,20
COc1ccc(C(CC(=O)N2CCCCCC2)n2cccc2)cc1 (stereo not drawn),19,16,13,15
COc1ccc(/C=C2\CC(=O)c3ccccc3C2)c(OC)c1,8,-16,5,14
COc1cc(C2CC(=O)Nc3nc(-c4ccccc4)[nH]c(=O)c32)cc(OC)c1O (stereo not drawn),47*,66*,82*,65*
COc1ccc(S(=O)(=O)c2c[nH]c3ccc(C)cc3c2=O)cc1Cl,2,15,37*,23
CCc1cccc(NC(=O)N2CCCn3c(CN4CCCCC4)nnc3C2)c1,-4,-14,-6,-4

# Bioassay records from PubChem BioAssay.
